According to PubChem BioAssay AID651674 (The Scripps Research Institute Molecular Screening Center, 2012):
The whole screen tested about 2,200 compounds, of which about 1,700 (77%) were called active. The set was probably picked from earlier hits. The list is a sample of the results. A number with no mark means an inactive call.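 Rule for the calls: active = mean inhibition across replicate wells exceeding the computed hit threshold (cut at about 13% in these data); inactive = the rest.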

molecular target: Hepatocyte nuclear factor 4-alpha (Homo sapiens) (UniProt P41235); test: blockers of HNF4 self-association – biochemical, split-luciferase complementation, luminescence, counter-screen for ABHD5-PLIN5 interaction inhibitor project (AID 651674); conditions: HNF4 dimerization, at 4 µM, stronger effect = higher value;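 note: light from luciferase halves that rejoin when HNF4 fusion proteins dimerize; 0% = DMSO only wells and the 100% control is not given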
Sequence (P41235 whole entry, looked up, the tested form may be a part): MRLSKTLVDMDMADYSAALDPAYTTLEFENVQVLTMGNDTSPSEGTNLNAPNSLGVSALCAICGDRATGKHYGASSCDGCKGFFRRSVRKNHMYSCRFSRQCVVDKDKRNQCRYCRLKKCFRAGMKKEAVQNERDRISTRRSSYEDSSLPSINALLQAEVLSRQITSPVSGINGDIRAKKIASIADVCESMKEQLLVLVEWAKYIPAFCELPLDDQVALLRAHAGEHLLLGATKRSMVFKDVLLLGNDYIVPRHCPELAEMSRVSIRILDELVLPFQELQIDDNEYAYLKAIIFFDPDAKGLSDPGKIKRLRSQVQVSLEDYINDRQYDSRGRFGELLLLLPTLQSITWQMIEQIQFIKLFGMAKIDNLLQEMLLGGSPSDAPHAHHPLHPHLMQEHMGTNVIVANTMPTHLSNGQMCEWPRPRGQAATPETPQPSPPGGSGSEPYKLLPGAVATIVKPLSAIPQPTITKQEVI

Structure (SMILES) | inhibition
O=C(NNc1ccccn1)c1ccc(Cl)nc1 | -6.91%
Cc1cccc(C)c1NC(=O)C(c1cccc2ccccc12)n1c(=O)c(-c2ccco2)nc2ccccc21 (configuration not stated) | 5.63%
Cc1cc2c(c(=O)n1Cc1ccco1)C(c1ccccc1)C(C#N)=C(N)O2 (configuration not stated) | 24.5% (active)
O=C(Nc1nc(-c2ccco2)c(-c2ccco2)s1)c1ccco1 | 77.9% (active)
Cc1ccn(C(CC(=O)c2ccc(Br)cc2)C(=O)O)n1 (configuration not stated) | 38.9% (active)
O=C1/C(=C\c2ccc([N+](=O)[O-])cc2)CS(=O)(=O)C/C1=C/c1ccc([N+](=O)[O-])cc1 | 108% (active)
CCCOc1ccc(C(=O)C(CCC(CNCC)C(=O)c2ccc(OCCC)cc2)CNCC)cc1 (configuration not stated) | 24.2% (active)
Cc1cccc(C)c1NC(=O)C(Cl)C(=O)c1ccccc1 (configuration not stated) | 58.4% (active)
COc1ccc(CNC(=O)/C(C#N)=C/c2cccc(OC)c2OC)cc1 | 45.7% (active)
O=C(NC1CCCCC1)C(c1cc2ccccc2o1)n1c(=O)c(-c2ccco2)nc2ccccc21 (configuration not stated) | 12.5% (active)
O=C(NNc1c2ccccc2nc2ccccc12)c1cc2ccccc2cc1O | 23.8% (active)
O=C(N/N=C/C=C/c1ccco1)c1cccs1 | 39% (active)
Cc1csc(NC(=O)NC2(C(F)(F)F)Oc3ccccc3O2)n1 | 99.4% (active)
CCOC(=O)C(=Cc1ccccc1OC)C(=O)OCC | 51.8% (active)
Cc1cccc(C=CC(=O)c2ccc(Cl)cc2)c1 | 67.2% (active)
C[C@@H]1C[C@@H]2O[C@H]2/C=C\C=C\C(=O)Cc2c(Cl)c(O)cc(O)c2C(=O)O1 | 47.9% (active)
CCOC(=O)C(=Cc1ccccc1)C(=O)c1ccccc1 | 97% (active)
Cn1sc(=O)c2cc(S(=O)(=O)NC3CC3)ccc21 | 106% (active)
COc1cccc2sc(N(CCCN(C)C)C(=O)C(c3ccccc3)c3ccccc3)nc12 | 6.22%
Cc1nc(-c2ccccc2)sc1C(=O)/C=C/c1ccccc1 | 59.8% (active)
Nc1cccc(OCCCCCOc2cccc(N)c2)c1 | -6.94%
CCn1c(SC)nc(O)c(C(c2ccc(OC)c(O)c2)c2c(O)nc(SC)n(CC)c2=O)c1=O | 52.2% (active)
CC(C)(C)C1C/C(=C/c2ccco2)C(=O)/C(=C/c2ccco2)C1 (configuration not stated) | 78.9% (active)
Cc1ccc(SC(CC(=O)c2ccc(C(C)(C)C)cc2)C(=O)O)cc1 (configuration not stated) | 89.8% (active)
COc1ccc(CCNC(=O)c2nnc(CS(=O)(=O)c3ccccc3)o2)cc1OC | 2.92%
CCS(=O)(=O)Nc1ccc(C2=NN(S(=O)(=O)c3ccc(F)cc3)C(c3ccco3)C2)cc1 (configuration not stated) | 9.93%

Structure (SMILES) | inhibition
Cc1ccc(Cc2c(-c3ccco3)nc3ccc(Cl)cn23)cc1 | 47.3% (active)
O=[N+]([O-])c1c(NCCO)cc(Sc2nc3ccccc3s2)c2nonc12 | 115% (active)
CCN(CC)CCN(C(=O)c1ccc2c(c1)CCCC2)c1nc2c(OC)cccc2s1 | 11.7%
COc1ccc(/C=C/C(=O)c2ccc(NS(=O)(=O)c3ccc(C)cc3)cc2)cc1O | 54.5% (active)
CCN1CCC(O)(/C=C/c2ccc(C)cc2)C(C(=O)/C=C/c2ccc(C)cc2)C1 (configuration not stated) | 85.5% (active)
Cc1cc(C)nc(S/C=C/C(=O)c2ccccc2)n1 | 106% (active)
CN1CCC[C@@H]1CCO[C@](C)(c1ccccc1)c1ccc(Cl)cc1 | 9.44%
O=C(/C=C(O)/C=C/c1ccc(O)cc1)/C=C/c1ccc(O)cc1 | 74.4% (active)
O=C(O)c1ccc2c(c1)C(=O)N(c1ccc(/C=C/C(=O)c3ccccc3)cc1)C2=O | 89.2% (active)
Cc1nnnn1/C(=C\c1ccccc1)C(=O)OCC(=O)N1CC2(C)CC1CC(C)(C)C2 (configuration not stated) | 46.1% (active)
Cc1ccc2nc(-c3ccco3)c(Cc3cccc(Cl)c3)n2c1 | 49.6% (active)
CC1Cc2ccccc2N1CC(=O)Nc1ccc(S(N)(=O)=O)cc1 (configuration not stated) | -0.75%
CC1(C(=O)NCc2cccc3ccccc23)CCN1Cc1ccc(-c2ccccc2)o1 (configuration not stated) | 40.2% (active)
c1ccc(CCC2=NCCn3cccc32)cc1 | 4.26%
CC1=CC(C)(C)Nc2ccc(OC(=O)C(Cc3ccccc3)N3C(=O)C4CCCCC4C3=O)cc21 (configuration not stated) | 15.7% (active)
COCCN(CCOC)c1nc(N)c2c(N)nc3c(c2c1C#N)CC(=O)N3Cc1ccc(Cl)cc1 | 9.32%
OC(CNCC1CCCO1)Cn1c2ccc(Br)cc2c2cc(Br)ccc21 (configuration not stated) | -1.25%
CC1=CC(C)(C)Nc2ccc(OC(=O)CN3C(=O)C4CCCCC4C3=O)cc21 (configuration not stated) | 52.3% (active)
CC1(C)CCSC(/C=C/c2ccccc2)=N1 | 91.4% (active)
CC1(Oc2ccccc2-c2ccno2)CCN(Cc2ccc(-c3ccccc3)o2)C1 (configuration not stated) | 48.5% (active)
CCCCOC(=O)CNc1nnc(SCC(=O)OCC)[nH]c1=O | 103% (active)
O=C(NCCOCc1ccc(Cl)cc1)c1ncn[nH]1 | 2.01%
CCN(CCCNC(=O)c1ccc2c(c1)NC(=O)CN2C)c1cccc(C)c1 | 76.9% (active)
CCC(C(=O)OCCN(CC)CC)c1ccccc1 (configuration not stated) | 32.3% (active)
COc1ccc2c(c1OC)C(=O)OC2Nc1nc(-c2ccccc2)cs1 (configuration not stated) | 56.7% (active)
O=C(CCl)Nc1ccc(Sc2ccc(NC(=O)CCl)cc2)cc1 | 28% (active)
